Among the data in PubChem BioAssay AID1209 (Sanford-Burnham Center for Chemical Genomics, 2008) are inhibition values, retold here.

Screen size: about 190,000 compounds; about 810 (0.43%) were called active. For the sample, actives were picked, then their nearest neighbours and some compounds at random. A number with no mark means an inactive call. Rule as the data show it: active = inhibition above about 50%; inactive = the rest.

For the assay, the target named is Mannose-6-phosphate isomerase (Homo sapiens) (UniProt P34949). Put plainly: MPI enzyme activity inhibition – biochemical, fluorescence intensity, coupled assay, primary screen (AID 1209).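 Also: plate controls were DMSO vehicle for no effect and wells lacking substrate for full effect.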 The conditions noted are these: purified PMI enzyme, at 20 µM, active compounds read high.
Mannose-6-phosphate isomerase (Homo sapiens), sequence (P34949 whole entry, looked up): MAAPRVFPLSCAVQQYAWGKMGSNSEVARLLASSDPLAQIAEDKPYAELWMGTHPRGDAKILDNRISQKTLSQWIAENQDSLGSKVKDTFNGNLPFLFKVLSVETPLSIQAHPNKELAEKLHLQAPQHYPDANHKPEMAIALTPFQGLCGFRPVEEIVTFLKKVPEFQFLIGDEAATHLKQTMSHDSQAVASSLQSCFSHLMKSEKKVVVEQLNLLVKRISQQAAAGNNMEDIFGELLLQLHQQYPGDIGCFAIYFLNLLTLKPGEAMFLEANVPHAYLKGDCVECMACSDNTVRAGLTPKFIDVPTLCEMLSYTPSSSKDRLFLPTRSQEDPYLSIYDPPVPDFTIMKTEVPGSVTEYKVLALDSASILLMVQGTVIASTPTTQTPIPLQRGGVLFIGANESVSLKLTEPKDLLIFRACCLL
On to `CCOC(=O)C1(Cc2ccc(OC)cc2)CCN(C(=O)CCc2cccnc2)CC1`, for which the inhibition (commonly the change of the read-out against control, counted positive when it falls) is 7.6%.

With `COc1cc(N=c2ssnc2Cl)c(OC)cc1Cl`, the inhibition is 98.9% (active).

On to `Cc1c(Br)c([N+](=O)[O-])nn1CC(=O)NCc1ccccn1`, for which the inhibition was 101% (active).

As for `CCOC(=O)N1CCN(c2cc(NCCO)c([N+](=O)[O-])c3nonc23)CC1`, the inhibition was 56.2% (active).

As for `Cc1cccc(NC(=S)N(CCCN2CCOCC2)Cc2ccccn2)c1`, the inhibition is -1.4%.

With `CC(=O)C1=C(c2ccccc2)NC(=O)NC1c1ccc(O)c(O)c1` (stereo not given), the inhibition is 61.3% (active).

For the molecule `CCCCn1c(SCC(=O)NCc2cccs2)nc2c1c(=O)n(C)c(=O)n2C`, the inhibition was 9%.

On to `O=C(C1CC1)N1N=C(C2CCCCC2)CC1(O)C(F)(F)F` (stereo not given), for which the inhibition is 6.9%.

Turning to `O=S1(=O)CC(O)C(NCc2ccco2)C1` (stereo not given), the inhibition was -0.2%.

Consider `CC(NS(=O)(=O)c1ccccc1)C(c1cccs1)N1CCN(C)CC1` (stereo not given), for which the inhibition was 1.7%.

For the molecule `CN(C)C(=S)Nn1c(-c2ccccc2)nc2ccccc2c1=O`, the inhibition is 4.8%.

Consider `COc1ccc(F)cc1C(=O)C1CCCN(Cc2ccc(Oc3ncccn3)cc2)C1` (stereo not given), for which the inhibition was -3.3%.

For `COc1cc2c(cc1OC)C1=C(C#N)CN(C3CCCCC3)CN1CC2`, the inhibition was 27.4%.

Consider `CCOC(=O)c1cc(CC)sc1/N=C/c1c(O)ccc2ccccc12`, for which the inhibition was 37.2%.

Consider `COc1ccccc1-n1cnnc1SCC(=O)Nc1cccc(S(=O)(=O)N2CCCCC2)c1`, for which the inhibition was 7.9%.

Regarding `CC(C)CNC(=S)N(Cc1ccco1)Cc1cc2cc3c(cc2[nH]c1=O)OCCO3`, the inhibition was 19.9%.

As for `O=C1CNC(=O)N1CC(O)Cn1c2ccccc2c2ccccc21` (stereo not given), the inhibition was 5.5%.

Turning to `COc1cccc(NC(=O)Nc2ccc3nsnc3c2)c1`, the inhibition was 1.7%.

On to `CC(C)CCOc1ccc(C(=O)C[N+]2(C)CCOCC2)cc1`, for which the inhibition was 81.8% (active).

Turning to `COC(=O)Cc1cc(=O)n(-c2ccccc2)[nH]1`, the inhibition is 11%.

As to `O=C(CCCN1C(=O)/C(=C/c2ccccc2)SC1=S)Nc1ccc(O)cc1`, the inhibition was 73% (active).

As for `COc1ccc(NC(C)C(=O)N/N=C/c2cc(Br)ccc2OC)cc1` (stereo not given), the inhibition is 11.5%.

Consider `Cc1c(Br)c(C(=O)NCc2cc3cc(Cl)ccc3[nH]2)nn1C`, for which the inhibition is 5.7%.

For `CC1CCN(Cc2c(O)ccc3c(=O)c(-c4nc5ccccc5s4)c(N)oc23)CC1`, the inhibition was 11.2%.

In the case of `c1csc(-c2nn3c(C4COc5ccccc5O4)nnc3s2)c1` (stereo not given), the inhibition was 37.9%.

Take `CCS(=O)(=O)c1ccc2oc(Nc3ccc(OC)cc3)nc2c1`: the inhibition is -4.5%.

Regarding `Cc1ccc(COc2ccc(Br)cc2/C=N/O)cc1`, the inhibition was 19.7%.

For `CCN1/C(=N\N)c2cccc3cccc1c23`, the inhibition was -48%.

Consider `COc1ccc(NS(=O)(=O)c2ccc(N3CCOCC3)c(NC(=O)c3ccc(OC)cc3)c2)cc1`, for which the inhibition was 9.7%.

As for `O=C(NCCc1c[nH]c2ccccc12)C(=O)NCC1OCCN1S(=O)(=O)c1ccc(Cl)cc1` (stereo not given), the inhibition is 10%.

In the case of `CCOC(=O)c1c(NC(=O)CN(C)C)sc(C(=O)N(CC)CC)c1C`, the inhibition was 8.3%.

Regarding `O=C1NC(=O)/C(=C/c2ccc(O)cc2)S1`, the inhibition is -8.7%.

As to `NC1=NC2CS(=O)(=O)CC2S1` (stereo not given), the inhibition is 2.4%.

In the case of `COc1ccc(-c2nc(SC)n(C)c(=O)c2C#N)cc1OC`, the inhibition is 13.4%.

As to `CCOc1ccccc1N1CCN(c2nc(N)c(C#N)c(CC#N)c2C#N)CC1`, the inhibition is 12.6%.

`O=C(COC(=O)C(Cc1ccccc1)NC(=O)c1ccccc1)c1ccccc1` (stereo not given): the inhibition is 6.8%.

On to `N#CC(=C1CCCC1)c1nc(-c2cc3ccccc3oc2=O)cs1`, for which the inhibition was 1.4%.

In the case of `O=C(/C=C/NNC(=O)c1ccc(Cl)cc1)c1ccccc1`, the inhibition was -4.1%.

With `COc1ccc(OCCCNCCc2ccccc2)cc1`, the inhibition was -2.5%.

As to `CCN1CCN(c2nc3ccccc3nc2C(C#N)C(=O)OCc2ccccc2)CC1` (stereo not given), the inhibition is 8.9%.

Regarding `CC(C)(O)C1Cc2cc(/C=C/C(=O)O)c(O)cc2O1` (stereo not given), the inhibition is 94.4% (active).

In the case of `Cc1ccc(C(C)(C)C)cc1S(=O)(=O)NC(=O)c1ccccc1`, the inhibition was -10.8%.

Take `COc1ccc2c(c1)C(=O)N(c1ccccc1C)C(=O)C2(C)C`: the inhibition was -9.2%.

For `CCN(CC(=O)NCc1ccc(F)cc1)Cc1cc(=O)n2ccsc2n1`, the inhibition is -30.2%.

Turning to `Cc1snc(SCC(=O)c2ccc(F)cc2)c1C#N`, the inhibition was -11.6%.

Turning to `COc1ccccc1NC(=O)Cn1cnc2c(oc3ccccc32)c1=O`, the inhibition is 4.7%.

As to `O=C(c1cccnc1)N1N=C(C2CCCCC2)CC1(O)C(F)(F)F` (stereo not given), the inhibition is -7.1%.

Consider `Fc1ccc2nc(N3CCCC3)sc2c1`, for which the inhibition is 8.5%.

Regarding `Cc1nn(C)c(C)c1N1C(=O)c2cccc3c(N)ccc(c23)C1=O`, the inhibition is 6%.

`CCC(=O)NC(=S)Nc1ccc(NC(=O)COc2ccccc2)cc1`: the inhibition was 10.1%.

Regarding `Cc1cc(C)cc(NC(=S)N2CCN(c3ccc(F)cc3)CC2)c1`, the inhibition was 10%.

On to `COc1ccc(-c2nc(N)ncc2-c2csc(C)n2)c(O)c1OC`, for which the inhibition was 6.8%.

As to `CCn1c2ccccc2c2nc3cc(S(=O)(=O)N4CCOCC4)ccc3nc21`, the inhibition is 70.3% (active).

On to `Cc1nc2cc3c(cc2c(C)c1C(=O)OC(C)C)OCO3`, for which the inhibition is -5.2%.

With `COc1ccccc1OCc1nc(-c2cccc([N+](=O)[O-])c2)no1`, the inhibition is 2.9%.

With `Cc1ccccc1Cn1c(=O)sc2ccccc2c1=O`, the inhibition was 6%.

`CC1(C)CNc2cc(N)ccc2S1`: the inhibition was 82.8% (active).

Turning to `CCN(CC)CCCOC(=O)C1(c2ccccc2)CCCC1`, the inhibition is -3.2%.

As to `Cc1ccc(C)c(N2C(=N)S/C(=C\c3ccc(-c4ccccc4C(=O)O)o3)C2=O)c1`, the inhibition was 18.5%.

As for `CCN=c1scc(-c2ccco2)n1/N=C/c1ccc(O)cc1`, the inhibition was -4.3%.

With `O=C1CSc2ccc(C(=O)Nc3cccc(S(=O)(=O)Nc4ccc(Br)cc4)c3)cc2N1`, the inhibition is 62.8% (active).

For `Oc1cccc(/C=N/NC(=S)Nc2cccnc2)c1O`, the inhibition was 55.6% (active).

For `Nc1nncn1C(=O)CCCN1C(=O)c2ccccc2C1=O`, the inhibition is 5.4%.

Consider `CCOc1ccccc1OCc1nn2c(COc3ccccc3)nnc2s1`, for which the inhibition is 45.2%.

For the molecule `O=C(Nc1cc(N2CCOCC2)ncn1)NC1(C(F)(F)F)Oc2ccccc2O1`, the inhibition is 35.5%.

In the case of `CCN(CC)S(=O)(=O)c1cccc(C(=O)N/N=C/c2cccc(O)c2O)c1`, the inhibition was 20%.

For the molecule `Cc1cccc(NC(=S)NNC(=O)c2csc(C)c2)c1`, the inhibition was -3.7%.

With `CCn1c(Cc2ccccc2)nnc1SCC(=O)Nc1cc(C)on1`, the inhibition was -6.5%.

In the case of `COc1cc(CNC(C)(C)CO)cc(Br)c1OCc1ccc(Cl)cc1`, the inhibition was 5.6%.

For the molecule `COc1ccc(CNc2cc(NCCCO)c([N+](=O)[O-])c3nonc23)cc1`, the inhibition is 52.3% (active).

For `CNCc1ccccc1Sc1cc(O)ccc1O`, the inhibition was 19.1%.

Take `CCC(C)/C(C)=N/NC(=O)c1ccc(COc2ccc(Cl)c(C)c2)cc1` (stereo not given): the inhibition was 13.9%.

As to `O=C(Cc1ccc(Nc2nc(=S)[nH]c3ccccc23)cc1)NC1CCCCC1`, the inhibition was -5.3%.

As for `O=C(Cn1cnc2ccccc2c1=O)NCc1ccc2c(c1)OCO2`, the inhibition is 2%.

For `Oc1ccc(/C=N/Nc2ccc(C(F)(F)F)cn2)cc1O`, the inhibition was 61.6% (active).

Turning to `O=S(=O)(O/N=C1\CCCc2ccccc21)c1ccccc1`, the inhibition was -1.2%.

`S=C(Nc1ccc2cn[nH]c2c1)Nc1ccccc1Cl`: the inhibition was 14.1%.

Regarding `Cc1ccc(-n2c(C)n[nH]c2=S)cc1`, the inhibition was 11.4%.

Turning to `CCOC(=O)c1sc(N/N=C/c2ccccc2)nc1C`, the inhibition was 60.3% (active).

For the molecule `N#CCN1CCCC(C(N)=O)C1` (stereo not given), the inhibition is -5.3%.

In the case of `COc1ccc(C(=O)Nc2ccc(Cl)c(S(=O)(=O)Nc3ccccc3OC)c2)cc1`, the inhibition was 16.8%.

As to `O=S(=O)(NCCNS(=O)(=O)c1cccs1)c1cccs1`, the inhibition was -15.3%.

Regarding `Cc1ccc(NC(=O)c2ccc(N/N=C/c3cccc(O)c3)c([N+](=O)[O-])c2)cc1`, the inhibition was 5.1%.

As for `Oc1c(Cl)cc(Cl)c2cccnc12`, the inhibition is 21.3%.

For `C#CCOCCOCCOCCNc1nc(N2CCOCC2)nc(N2CCN(C(=O)[C@H](C)n3cc(CCCN=C(N)N)nn3)CC2)n1`, the inhibition was -9.8%.

Consider `FC(F)Oc1ccc(NC(=S)Nn2cnnc2)cc1`, for which the inhibition is 55.2% (active).

For the molecule `N#Cc1c(NCCCO)nc(NCc2ccccc2)c2c1CCN(Cc1ccccc1)C2`, the inhibition was 56.3% (active).

For the molecule `O=C1c2ccccc2C(=O)N1CCSc1n[nH]c(=S)s1`, the inhibition is -5.1%.

Regarding `O=C(Cn1cc2c(n1)CCCC2)NCC1CCCO1` (stereo not given), the inhibition is 3.4%.

Turning to `O=C(CSc1nnnn1C1CCCC1)Nc1cccc(NC(=O)c2ccco2)c1`, the inhibition is 8.3%.

As to `COc1ccc(/C=N/N(Cc2ccccc2)c2ccccc2)cc1O`, the inhibition was 16.7%.

On to `O=C(N/N=C/c1ccc(N2CCOCC2)o1)c1cccc(F)c1`, for which the inhibition was -2.7%.

Consider `Cc1ccc(C(=O)CSc2ncn[nH]2)cc1`, for which the inhibition was -6.3%.

For the molecule `CN(C)C=Nc1nonc1N`, the inhibition is -5.6%.

In the case of `Cc1cc(N/N=C/c2ccc(Cl)cc2Cl)nc(NCc2ccccc2)n1`, the inhibition is 20.3%.
